# Records with an inconclusive call do not appear. Where a call stands in place of a potency, no number is given. The source made the active and inactive calls. Calls come from the whole dose curve; as a rule, active = well fitted curve in the direction sought with a large enough effect; inconclusive = small, poorly fitted or top-dose-only effect, or another doubt; inactive = no such curve, though single readings can be large; an effect the other way counts as inactive or inconclusive.
# Experiments:
# [1] = system: Zika virus NS2B-NS3 protease (unlinked complex); assay: Primary screen GU Rhodamine qHTS for Zika virus inhibitors: Unlinked NS2B-NS3 protease assay (AID 1347159); details: Recombinant ZIKV NS2B-NS3 protease, Rhodamine110 substrate fluorescence; series mostly up to 107 µM; note: nearly all actives have a fitted effect of over 60% in size; note: potency is the fitted concentration of half-maximal effect
# Outline: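 Compounds, tested up to 114 microM, were incubated for 15 minutes with 25 nM unlinked NS2B-NS3 protease at pH 8.0. Cleavage of 1.5 microM Rhodamine110 substrate was then followed by fluorescence for 15 minutes.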
# [2] = system: Zika virus NS2B-NS3 protease (linked construct); assay: Primary screen NINDS Rhodamine qHTS for Zika virus inhibitors (AID 1347160); details: purified NS2B-NS3 protease, Rhodamine110 substrate fluorescence; series mostly up to 57.1 µM; note: nearly all actives have a fitted effect of over 55% in size; note: potency is the fitted concentration of half-maximal effect
# Outline: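 Percent inhibition, normalized to uninhibited and enzyme-free controls, is fitted to a 4-parameter Hill equation. Fluorescence change comes from a 15-min cleavage of 1.5 microM bis-peptide Rhodamine110 substrate by 25 nM linked NS2B-NS3 at room temperature.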
# [3] = qHTS to identify inhibitors of the type 1 interferon - major histocompatibility complex class I in skeletal muscle: primary screen against the NCATS Mechanism Interrogation Plate v5.0 (MIPE) Libary (AID 1347411); details: iHSKM cells + IFN-b, HiBiT-tagged MHC-I luminescence, 24 h; series mostly up to 45.8 µM; note: nearly all actives have a fitted effect of over 65% in size; note: potency is the fitted concentration of half-maximal effect
# Outline: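 Immortalized human myoblasts (C25cl48) with HiBit knocked into endogenous HLA-B*08:01 were stimulated with 4 ng/ml IFN-beta and given compounds in 11-point 1:3 titration from 46 uM. After 24 h at 37 C, lytic HiBiT luminescence was read.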
# [4] = target: Calcium and integrin-binding protein 1 (Homo sapiens) (UniProt Q99828); assay: Primary qHTS for Identification of Calcium Integrin Binding Protein 1 (CIB1) Competitor (AID 1508620); details: CIB1-GST / FITC-alphaIIb peptide fluorescence polarization; series mostly up to 57.7 µM;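 note: GST tagged CIB1 binding a fluorescein labelled alphaIIb integrin peptide tracer; top concentration of the series differs between compounds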
# Outline: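 CIB1-GST (1 uM final) and compound incubated 15 min at room temperature before adding FITC-alphaIIb peptide tracer (100 nM final). Competition for binding read by fluorescence polarization (ex 480, em 540) after another 15 min at room temperature.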
# [5] = Confirmatory screen NINDS Rhodamine qHTS for Zika virus inhibitors (AID 1347161); details: purified enzyme assay, Rhodamine110 substrate fluorescence, 15 min; series mostly up to 114 µM;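 note: purified Zika NS2B-NS3 protease with linked NS2B cofactor domain and Rhodamine110 peptide substrate; nearly all actives have a fitted effect of over 60% in size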
# Outline: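 Kinetic fluorescence (Ex 480 nm, Em 540 nm) over 15 min with 1.5 microM Rhodamine110 peptide and 25 nM linked protease.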
# [6] = Vero cells viability qHTS for Zika virus inhibitors (AID 1347167); details: cytotoxicity counter-screen (Zika); series mostly up to 45.9 µM
# Outline: (§1)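 Compounds were tested in concentration series on cells grown in DMEM containing 4% FBS. After 24 to 48 hours, cellular ATP was measured by luminescence with CellTiter Glo.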
# [7] = Tertiary RLuc qRT-PCR qHTS assay for Zika virus inhibitors (AID 1347169); details: infected Vero cells, reporter luminescence, 48-72 h; series mostly up to 89.2 µM; note: potency is the fitted concentration of half-maximal effect; nearly all actives have a fitted effect of over 55% in size
# Outline: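 Inhibition of ZIKV-RLuc replication in Vero cells, read as Renilla luminescence 1-1.5 hrs after live-cell substrate addition, following 48-72 hrs infection at MOI 1-2 in presence of compound.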
# [8] = HepG2 cells viability qHTS for Zika virus inhibitors (AID 1347168); details: Zika counter-screen; series mostly up to 45.9 µM; note: potency is the fitted concentration of half-maximal effect
# Outline: as §1
# [9] = target: Calcium and integrin-binding protein 1 (Homo sapiens) (UniProt Q99828); assay: Confirmatory qHTS for Identification of Calcium Integrin Binding Protein 1 (CIB1) Competitor (AID 1508617); details: CIB1 binding competition assay, biochemical qHTS; series mostly up to 114 µM; note: nearly all actives have a fitted effect of over 65% in size; note: potency is the fitted concentration of half-maximal effect
# Outline: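 Binding competition between test compounds and fluorescent alphaIIb peptide for 1 uM CIB1-GST is monitored by FP at 480/540 nm. Final compound range is up to 114 uM; unlabeled peptide serves as reference competitor.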
# Chain of Calcium and integrin-binding protein 1 (Homo sapiens) (Q99828 whole entry, looked up): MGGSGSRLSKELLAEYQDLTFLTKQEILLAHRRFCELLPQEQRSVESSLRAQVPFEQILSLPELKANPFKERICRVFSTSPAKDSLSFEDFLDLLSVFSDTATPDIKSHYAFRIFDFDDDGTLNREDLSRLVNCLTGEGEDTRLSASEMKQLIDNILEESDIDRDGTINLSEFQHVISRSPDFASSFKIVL
smiles,measurement,setting,value
CC(C)c1cnn2c(NCc3ccccc3)cc(N[C@@H](CO)[C@H](O)CO)nc12,Potency,[1],inactive
same,Potency,[2],inactive
same,Potency,[3],0.186 µM (active)
same,outcome,[4],inactive
CCn1cc(-c2ccnc3[nH]c(-c4cccc(CN(C)C)c4)cc23)c(-c2ccc(NC(=O)N(C)C)cc2)n1,Potency,[1],inactive
same,Potency,[2],inactive
same,Potency,[5],inactive
same,Potency,[6],inactive
same,outcome,[4],inactive
CCc1c2c(nc3ccc(O)cc13)-c1cc3c(c(=O)n1C2)COC(=O)[C@]3(O)CC,Potency,[1],inactive
same,Potency,[2],10 µM (active)
same,Potency,[5],inactive
same,Potency,[7],0.0658 µM (active)
same,Potency,[3],1.17 µM (active)
same,outcome,[4],inactive
CCCCCCCCCC(=O)N[C@@H](Cc1c[nH]c2ccccc12)C(=O)N[C@H](CC(N)=O)C(=O)N[C@@H](CC(=O)O)C(=O)N[C@@H]1C(=O)NCC(=O)N[C@@H](CCCN)C(=O)N[C@@H](CC(=O)O)C(=O)N[C@H](C)C(=O)N[C@@H](CC(=O)O)C(=O)NCC(=O)N[C@H](CO)C(=O)N[C@@H]([C@@H](C)CC(=O)O)C(=O)N[C@@H](CC(=O)c2ccccc2N)C(=O)O[C@@H]1C,Potency,[1],inactive
same,Potency,[2],inactive
same,Potency,[3],inactive
same,outcome,[4],inactive
Cc1ccc(C(=O)Nc2ccc(CN3CCN(C)CC3)c(C(F)(F)F)c2)cc1C#Cc1cnc2cccnn12,Potency,[1],inactive
same,Potency,[2],inactive
same,Potency,[3],4.15 µM (active)
same,outcome,[4],inactive
CC1(C)CCC(c2ccc(Cl)cc2)=C(CN2CCN(c3ccc(C(=O)NS(=O)(=O)c4ccc(N[C@H](CCN5CCOCC5)CSc5ccccc5)c(S(=O)(=O)C(F)(F)F)c4)cc3)CC2)C1,Potency,[1],2.24 µM (active)
C[C@@H]1COC(Nc2ccc3ncnc(Nc4ccc(OCc5nccs5)c(Cl)c4)c3c2)=N1,Potency,[1],inactive
same,Potency,[2],inactive
same,Potency,[3],16.5 µM (active)
same,outcome,[4],inactive
CN1CCC(CNc2ccc3ncc(-c4cccc(OC(F)(F)F)c4)n3n2)CC1,Potency,[1],inactive
same,Potency,[2],inactive
same,Potency,[5],inactive
same,Potency,[8],11.7 µM (active)
C[C@]1(CO)CN(c2cc(C(=O)Nc3ccc4c(c3)-c3c(c(C(N)=O)nn3-c3ccc(F)cc3)CC4)c(Cl)cn2)C[C@@]1(C)CO,Potency,[1],inactive
same,Potency,[2],inactive
NC(=O)c1cccc2cn(-c3ccc([C@@H]4CCCNC4)cc3)nc12,Potency,[1],inactive
same,Potency,[2],inactive
same,Potency,[3],inactive
same,outcome,[4],inactive
O=C(c1ccc(Nc2nccc(-c3cc4ccccc4s3)n2)cc1)N1CCC(N2CCCC2)CC1,Potency,[1],inactive
same,Potency,[2],inactive
same,Potency,[3],5.23 µM (active)
same,outcome,[4],inactive
Cc1coc2c1C(=O)C(=O)c1c-2ccc2c1CCCC2(C)C,Potency,[1],22.4 µM (active)
same,Potency,[2],14.1 µM (active)
same,Potency,[9],39.8 µM (active)
CCNC(=O)Nc1ccc2ncc(Nc3ccc(C)cc3)nc2n1,Potency,[1],25.1 µM (active)
same,Potency,[2],35.5 µM (active)
same,outcome,[4],inactive
COc1cccc2nc(-c3cccs3)nc(NN3C(=O)C=C(C)C3=O)c12,Potency,[1],inactive
same,Potency,[2],inactive
same,Potency,[3],2.94 µM (active)
same,outcome,[4],inactive
CNC(=O)CN1CCC(Oc2cc3c(Nc4cccc(Cl)c4F)ncnc3cc2OC)CC1,Potency,[1],inactive
same,Potency,[2],inactive
same,outcome,[4],inactive
Nc1cc(C(F)(F)F)c(-c2cc(N3CCOCC3)nc(N3CCOCC3)n2)cn1,Potency,[1],inactive
same,Potency,[2],inactive
same,outcome,[4],inactive
Cc1[nH]nc2ccc(-c3cncc(OC[C@@H](N)Cc4ccccc4)c3)cc12,Potency,[1],inactive
same,Potency,[2],inactive
same,Potency,[3],1.86 µM (active)
same,outcome,[4],inactive
COc1cc2c(NC3CCN(C(C)C)CC3)nc(C3CCCCC3)nc2cc1OCCCN1CCCC1,Potency,[1],inactive
same,Potency,[2],inactive
same,outcome,[4],inactive
CC1(C)CC(=O)c2c(C(F)(F)F)nn(-c3ccc(C(N)=O)c(NC4CCC(OC(=O)CN)CC4)c3)c2C1 (stereo unspecified),Potency,[1],inactive
same,Potency,[2],inactive
same,outcome,[4],inactive
Nc1cccc(-c2cc3c(Oc4cccc(O)c4)ncnc3[nH]2)c1,Potency,[1],inactive
same,Potency,[2],inactive
same,outcome,[4],inactive
CNc1nccc(-c2cccnc2Oc2cc(C(=O)Nc3cccc(C(F)(F)F)c3)ccc2C)n1,Potency,[1],inactive
same,Potency,[2],inactive
same,Potency,[3],5.87 µM (active)
same,outcome,[4],inactive
CC(=O)Nc1sc2c(c1-c1nc3ccccc3s1)CNC2,Potency,[1],inactive
same,Potency,[2],inactive
same,Potency,[9],inactive
same,outcome,[4],inactive
C1Cc2[nH]nc(-c3nn[nH]n3)c2C1,Potency,[1],inactive
same,Potency,[2],inactive
same,Potency,[3],inactive
same,outcome,[4],inactive
Nc1ncnc2c1c(-c1cccc(OCc3ccccc3)c1)cn2C1CC(CN2CCCC2)C1 (stereo unspecified),Potency,[1],inactive
same,Potency,[2],inactive
same,outcome,[4],inactive
Cc1cc(Nc2cc(N3CCN(C)CC3)nc(Sc3ccc(NC(=O)C4CC4)cc3)n2)n[nH]1,Potency,[1],inactive
same,Potency,[2],inactive
same,Potency,[3],inactive
same,outcome,[4],inactive
Nc1ncnc2c1c(-c1cnc3[nH]ccc3c1)nn2C1CCCC1,Potency,[1],inactive
same,Potency,[2],inactive
same,Potency,[3],0.829 µM (active)
same,outcome,[4],inactive
CC(C)c1cc(C(=O)N2Cc3ccc(CN4CCN(C)CC4)cc3C2)c(O)cc1O,Potency,[1],inactive
same,Potency,[2],inactive
same,outcome,[4],inactive
COCCOc1ccc2c(c1)ncn2-c1ccc2cccc(N3CCC(N)CC3)c2n1,Potency,[1],inactive
same,Potency,[2],inactive
same,Potency,[3],1.86 µM (active)
same,outcome,[4],inactive
Nc1nc(NCCNc2ncc(-n3ccnc3)c(-c3ccc(Cl)cc3Cl)n2)ccc1[N+](=O)[O-],Potency,[1],inactive
same,Potency,[2],inactive
same,outcome,[4],inactive
CNC(=O)c1cc(Oc2ccc(NC(=O)Nc3cc(C(C)(C)C)nn3-c3ccc4ncccc4c3)c(F)c2)ccn1,Potency,[1],inactive
same,Potency,[2],inactive
same,Potency,[3],8.29 µM (active)
same,outcome,[4],inactive
C[C@@H](Oc1cc(-c2cnn(C3CCNCC3)c2)cnc1N)c1c(Cl)ccc(F)c1Cl,Potency,[1],inactive
same,Potency,[2],inactive
same,outcome,[4],inactive
